Biological target: T1, ETS1 (UniProt P14921)
T1 sequence: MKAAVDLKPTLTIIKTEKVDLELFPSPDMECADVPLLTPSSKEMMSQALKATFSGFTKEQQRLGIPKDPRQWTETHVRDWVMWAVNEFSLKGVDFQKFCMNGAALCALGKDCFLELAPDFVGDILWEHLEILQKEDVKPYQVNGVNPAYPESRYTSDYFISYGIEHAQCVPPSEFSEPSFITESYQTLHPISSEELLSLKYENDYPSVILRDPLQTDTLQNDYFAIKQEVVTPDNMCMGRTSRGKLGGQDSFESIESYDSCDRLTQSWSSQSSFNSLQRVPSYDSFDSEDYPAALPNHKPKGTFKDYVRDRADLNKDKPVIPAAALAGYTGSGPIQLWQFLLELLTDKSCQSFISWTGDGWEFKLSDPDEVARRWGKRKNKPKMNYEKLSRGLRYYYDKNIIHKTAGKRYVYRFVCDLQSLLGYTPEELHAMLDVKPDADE
Test: ETS1 binding intensity (PBM fluorescence), ETS1 alone (arbitrary fluorescence units); higher = stronger binding
Settings: ETS1 concentration 1 nM; RUNX1 concentration 0 nM
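Throughout, for RUNX1 binding intensity (PBM fluorescence) in presence of ETS1, normalised to RUNX1-only experiment: Full-length recombinant human ETS1 or RUNX1 bound to double-stranded 36-bp genomic probes on microarrays, detected by protein-specific primary antibody and Alexa488 secondary, spot fluorescence as median of four replicate spots.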
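Throughout, for RUNX1 binding intensity (PBM fluorescence), RUNX1 alone: Full-length recombinant human RUNX1 bound to double-stranded 36-bp genomic probes on a high-density microarray, scored as Alexa488 fluorescence per spot via anti-RUNX1 antibody, median of four replicate spots.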

Sequence	ETS1 binding intensity
CCAGGCGGAAGCGGCCGGGAGTAGCGCTGCGGTTGG	631
GAGGAACCCAAAGTAGGATGTGGTTTTGCAATTGGA	757
GATTGTTATGTCCGGAAACCGCTTATCAGAGCCCTG	2870
CAAGTAATCTGCTCAGGAAGTGGTTTGAATAGAGGA	2540
GCTCCCGGATGTTCTGGGGATCTGCGGCCGCCTGGC	1300
ACCTCAAGCCCAGGATGTGGTTTGGCCACTATTGAG	1310
AGCTCCCCTCCCCGGAAACTTGACCACCTAGCCCAG	1510
GAGAAACAGGAAGAGGGGTGGTGGTTACGGAACACG	2290
AGCTCCACCGGAAACGGCCTGGCCGCAGCCAATCAG	7110
AGTGCAGAGTGGACAGGATGTGGTGGAGGTGAGAGA	5690
GTGCTAGGACACAGGAAGCGATACCACAAAGAACAT	3200
CACTTCCTCCTCGGGGGCCTCAGAAAACCACAGGGC	413
GACTTGGGGGAAGTGGCTTGGTTTGCGTGGTTTCTC	433
AAGAAAAAGGGAGGATGTGGTTTAGCAAAAGCACTG	1420
CTTGCCACACTTCCTCTTGTTTTGAACCACTATATT	724
CGCCGCTCAACTTCCGGCAACCACAGCTCTCTCTGA	1830
CATTTCAGTCCAGGATGTGGGTGCACACACCGCTTC	1610
CCTGCGGATCACGGAAGTGGCTGCGGTCGGCGCCAT	2160
TGGGCAAGATATCCTGGAAGTGGTTAAAAAAAATTA	687

Biological target: RUNX1 (UniProt Q01196)
Sequence (Q01196 whole entry): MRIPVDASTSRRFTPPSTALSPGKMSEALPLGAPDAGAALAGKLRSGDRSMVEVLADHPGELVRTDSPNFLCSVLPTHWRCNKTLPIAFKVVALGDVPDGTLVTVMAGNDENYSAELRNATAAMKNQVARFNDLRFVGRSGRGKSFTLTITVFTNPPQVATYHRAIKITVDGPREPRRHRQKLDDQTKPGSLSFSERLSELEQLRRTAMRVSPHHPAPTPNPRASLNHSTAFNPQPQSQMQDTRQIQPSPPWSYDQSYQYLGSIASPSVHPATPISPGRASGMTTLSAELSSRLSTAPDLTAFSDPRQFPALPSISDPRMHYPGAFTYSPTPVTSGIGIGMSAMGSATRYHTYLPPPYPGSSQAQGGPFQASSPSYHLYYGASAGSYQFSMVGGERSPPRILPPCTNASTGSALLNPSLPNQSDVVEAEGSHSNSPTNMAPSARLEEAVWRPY
Test: RUNX1 binding intensity (PBM fluorescence), RUNX1 alone (arbitrary fluorescence units); higher = stronger binding
Settings: RUNX1 concentration 2 nM; ETS1 concentration 0 nM
Protocol: (§1)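 Cooperative gcPBM on 36-bp genomic probes with neighbouring ETS1 and RUNX1 sites. Recombinant human RUNX1 (2 nM) was incubated alone or with ETS1 (25 nM) and detected with anti-RUNX1 antibody plus Alexa488 secondary. Values are medians over 4 replicate spots; the RUNX1+ETS1 data were normalised to the RUNX1-only data. The probes sit in constant array flanks that are not printed.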

Sequence	RUNX1 binding intensity
GTCTTTCACTCCACTTCCGCCCCCACAAAACATACA	6600
AGCCGTCATTCAGGATGTGGTGACAGACATGGAGAC	769
GGAGGTGGGGAGGAAGTTCTGAAACCACACACATTT	891
AGCCAACAGGAAGCTGCAGAGACTAAACCACAGCAA	879
CGAAACGCGTTCCCCGGAAACCGCGCCCGGCTCCGA	763
AGGCCGCCTACAGGATGTTGGAAACCACAGGGCCCG	765
GAAACAATTTCCTGTACCTCTGTGGTAAAAATGATA	945
ACCCAGTAGGGGCCAGGATGTGGTGAAAAGAGAATT	728
CGGGACACAGGAAGCCGTTGTGGGGCCCCGGGGCCA	711
CCTGTTGATAAAACAGGATGTGGTAAAGAAGCTGGC	830
TGAAGTACTAGTCAAGGATGTGGTTTTACATAGCAG	923
AGGTCGCCCTCCGGATGCGGTCCCCACACCGCCTGC	857
CCTTGCAGCAACGGATGTGGGTTTTTTTTTTTCTTT	1120
GCTTGTCTTCCGGTTTCGTCGCCGCCGCAGGCGCAC	840
TGCTTAGCGGGAAGTGCTTACACCACAAAACAAGAC	726
GCTGATAGAACAGGATGTGGTAAAGAAGCAGGCCAA	824
CGGCAGGCAAGCAGGAAACCGCGAGTGGAGAAAGGG	1010
AGGGGAGGAACCAGGAAGTTGTGGTAAACTGTAGCA	982
CACCCCCCCAGTGCAGGAAGTGGTTTTCGAGGGCAG	908
GCTGTGCCGGCAGGATGTGGTCTTTGGTTTCTGTTT	850

Sequence	RUNX1 binding intensity
GAAGCTCCCCAAACAGGATGTGGTTAGGGAGAGGGG	879
CCAGGCGGAAGCGGCCGGGAGTAGCGCTGCGGTTGG	817
GAGGAACCCAAAGTAGGATGTGGTTTTGCAATTGGA	1020
GATTGTTATGTCCGGAAACCGCTTATCAGAGCCCTG	861
CAAGTAATCTGCTCAGGAAGTGGTTTGAATAGAGGA	743
GCTCCCGGATGTTCTGGGGATCTGCGGCCGCCTGGC	751
ACCTCAAGCCCAGGATGTGGTTTGGCCACTATTGAG	804
AGCTCCCCTCCCCGGAAACTTGACCACCTAGCCCAG	875
GAGAAACAGGAAGAGGGGTGGTGGTTACGGAACACG	807
AGCTCCACCGGAAACGGCCTGGCCGCAGCCAATCAG	806
AGTGCAGAGTGGACAGGATGTGGTGGAGGTGAGAGA	723
GTGCTAGGACACAGGAAGCGATACCACAAAGAACAT	818
CACTTCCTCCTCGGGGGCCTCAGAAAACCACAGGGC	1110
GACTTGGGGGAAGTGGCTTGGTTTGCGTGGTTTCTC	952
AAGAAAAAGGGAGGATGTGGTTTAGCAAAAGCACTG	920
CTTGCCACACTTCCTCTTGTTTTGAACCACTATATT	2620
CGCCGCTCAACTTCCGGCAACCACAGCTCTCTCTGA	1070
CATTTCAGTCCAGGATGTGGGTGCACACACCGCTTC	798
CCTGCGGATCACGGAAGTGGCTGCGGTCGGCGCCAT	1360
TGGGCAAGATATCCTGGAAGTGGTTAAAAAAAATTA	739

Biological target: RUNX1 (UniProt Q01196)
Test: RUNX1 binding intensity (PBM fluorescence) in presence of ETS1, normalised to RUNX1-only experiment (arbitrary fluorescence units); higher = stronger binding
Settings: RUNX1 concentration 2 nM; ETS1 concentration 25 nM
Protocol: as §1

Sequence	RUNX1 binding intensity
GTCTTTCACTCCACTTCCGCCCCCACAAAACATACA	6600
AGCCGTCATTCAGGATGTGGTGACAGACATGGAGAC	1320
GGAGGTGGGGAGGAAGTTCTGAAACCACACACATTT	1090
AGCCAACAGGAAGCTGCAGAGACTAAACCACAGCAA	1390
CGAAACGCGTTCCCCGGAAACCGCGCCCGGCTCCGA	1090
AGGCCGCCTACAGGATGTTGGAAACCACAGGGCCCG	2660
GAAACAATTTCCTGTACCTCTGTGGTAAAAATGATA	2610
ACCCAGTAGGGGCCAGGATGTGGTGAAAAGAGAATT	1020
CGGGACACAGGAAGCCGTTGTGGGGCCCCGGGGCCA	982
CCTGTTGATAAAACAGGATGTGGTAAAGAAGCTGGC	10300
TGAAGTACTAGTCAAGGATGTGGTTTTACATAGCAG	1340
AGGTCGCCCTCCGGATGCGGTCCCCACACCGCCTGC	1490
CCTTGCAGCAACGGATGTGGGTTTTTTTTTTTCTTT	10500
GCTTGTCTTCCGGTTTCGTCGCCGCCGCAGGCGCAC	1780
TGCTTAGCGGGAAGTGCTTACACCACAAAACAAGAC	1750
GCTGATAGAACAGGATGTGGTAAAGAAGCAGGCCAA	7890
CGGCAGGCAAGCAGGAAACCGCGAGTGGAGAAAGGG	1860
AGGGGAGGAACCAGGAAGTTGTGGTAAACTGTAGCA	2360
CACCCCCCCAGTGCAGGAAGTGGTTTTCGAGGGCAG	1790
GCTGTGCCGGCAGGATGTGGTCTTTGGTTTCTGTTT	3250

Sequence	RUNX1 binding intensity
GAAGCTCCCCAAACAGGATGTGGTTAGGGAGAGGGG	4090
CCAGGCGGAAGCGGCCGGGAGTAGCGCTGCGGTTGG	1610
GAGGAACCCAAAGTAGGATGTGGTTTTGCAATTGGA	1770
GATTGTTATGTCCGGAAACCGCTTATCAGAGCCCTG	1590
CAAGTAATCTGCTCAGGAAGTGGTTTGAATAGAGGA	977
GCTCCCGGATGTTCTGGGGATCTGCGGCCGCCTGGC	1320
ACCTCAAGCCCAGGATGTGGTTTGGCCACTATTGAG	1680
AGCTCCCCTCCCCGGAAACTTGACCACCTAGCCCAG	813
GAGAAACAGGAAGAGGGGTGGTGGTTACGGAACACG	1340
AGCTCCACCGGAAACGGCCTGGCCGCAGCCAATCAG	2450
AGTGCAGAGTGGACAGGATGTGGTGGAGGTGAGAGA	1500
GTGCTAGGACACAGGAAGCGATACCACAAAGAACAT	1790
CACTTCCTCCTCGGGGGCCTCAGAAAACCACAGGGC	2790
GACTTGGGGGAAGTGGCTTGGTTTGCGTGGTTTCTC	1060
AAGAAAAAGGGAGGATGTGGTTTAGCAAAAGCACTG	2230
CTTGCCACACTTCCTCTTGTTTTGAACCACTATATT	4740
CGCCGCTCAACTTCCGGCAACCACAGCTCTCTCTGA	3150
CATTTCAGTCCAGGATGTGGGTGCACACACCGCTTC	1430
CCTGCGGATCACGGAAGTGGCTGCGGTCGGCGCCAT	4890
TGGGCAAGATATCCTGGAAGTGGTTAAAAAAAATTA	1060

From the supplement of paper PMC10681739
